Measured values from PubChem BioAssay (EPA / NIEHS).
“And” between values parts separate entries of the source, which are not always exact repeats. Equal values may be shown once. Records with an inconclusive call do not appear. Some compounds were tested as several samples or in several runs, with calls that do not always agree. The source made the active and inactive calls. How the source made its calls, unless noted: active means hit-call score of the fitted dose curve at least 0.9, where 1 is the maximum; inactive means score below 0.9.

Tests used:
[1] = IUF_NPC2c_oligodendrocyte_migration_120hr: Leibniz Research Institute for Environmental Medicine (IUF) 120-hour Neural Progenitor Cell Migration Assay for Oligodendrocyte Migration (NPC2c) (AID 2284297)
Outline: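 Read-out is the mean distance of O4-positive oligodendrocytes from the sphere core edge at 120 h, normalized to radial glia migration and fitted in the gain direction against DMSO. Spheres of primary human neural progenitors differentiated on laminin under continuous compound exposure.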

[2] = IUF_NPC2a_radial_glia_migration_120hr: Leibniz Research Institute for Environmental Medicine (IUF) 120-hour Neural Progenitor Cell Migration Assay for Radial Glia Migration (NPC2a) (AID 2284298)
Outline: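 Readout: distance in um from sphere core edge to migration-area edge, derived from Hoechst nuclei density with a threshold-defined polynomial boundary. Spheres: hNPC, GW 16-19, 0.3 mm, on PDL/laminin; exposure 5 days; DMSO is baseline.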

[3] = IUF_NPC2a_radial_glia_migration_72hr: Leibniz Research Institute for Environmental Medicine (IUF) 72-hour Neural Progenitor Cell Migration Assay for Radial Glia Migration (NPC2a) (AID 2284299)
Outline: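 Human fetal cortex (GW 16-19) neural progenitor spheres, 0.3 mm, plated on poly-D-lysine/laminin in N2 differentiation medium with compound from day 0. Radial glia migration distance (um, sphere core edge to migration edge) measured manually in four directions on 72 h brightfield images; well mean used.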

[4] = IUF_NPC2b_neuronal_migration_120hr: Leibniz Research Institute for Environmental Medicine (IUF) 120-hour Neural Progenitor Cell Migration Assay for Neuron Migration (NPC2b) (AID 2284300)
Outline: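 Read-out is mean distance from sphere edge to each TUBB3-positive neuron at 120 h, expressed relative to radial glia migration distance and to DMSO baseline. Single 0.3 mm human NPC spheres differentiated on laminin under continuous compound exposure.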

[5] = IUF_NPC3_neuronal_differentiation_120hr: Leibniz Research Institute for Environmental Medicine (IUF) 120-hour Neuronal Differentiation Assay (NPC3) (AID 2284301)
Outline: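 Single 0.3 mm neurospheres from human fetal cortex were plated in differentiation medium containing test compound. Medium was half-replaced on day 3. After 120 h cells were fixed, immunostained and imaged, and neuronal fraction was scored against DMSO control.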

[6] = IUF_NPC4_neurite_length_120hr: Leibniz Research Institute for Environmental Medicine (IUF) 120-hour Neuronal Morphology Assay for Neurite Length (NPC4) (AID 2284302)
Outline: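 Read-out is mean neurite length in µm of TUBB3-positive neurons, skeletonized from high-content fluorescence images after 120 h. Single 0.3 mm primary human neural progenitor spheres differentiated on poly-D-lysine/laminin under continuous compound exposure; DMSO was baseline.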

[7] = IUF_NPC5_oligodendrocyte_differentiation_120hr: Leibniz Research Institute for Environmental Medicine (IUF) 120-hour Oligodendrocyte Differentiation Assay (NPC5) (AID 2284304; active means hit-call score of the fitted dose curve at least 0.9, where 1 is the maximum;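 further: primary human fetal neural progenitor spheres plated to migrate and differentiate; share of O4-positive cells among Hoechst nuclei found by CNN image analysis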)
Outline: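 Oligodendrocyte differentiation was scored after 120 h as the O4-positive share of Hoechst-stained nuclei across the neurosphere migration area, using a trained convolutional neural network on high-content fluorescence images. Human fetal neural progenitor spheres were dosed from day 0, normalised to DMSO.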

[8] = IUF_NPC4_neurite_area_120hr: Leibniz Research Institute for Environmental Medicine (IUF) 120-hour Neuronal Morphology Assay for Neurite Area (NPC4) (AID 2284305; active means hit-call score of the fitted dose curve at least 0.9, where 1 is the maximum)
Outline: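 Neurite area is read out as the mean pixel area, excluding nuclei, of skeletonized TUBB3-positive neurons imaged after 120 h. Primary human neural progenitor spheres differentiated on poly-D-lysine/laminin with compound present from day 0. Activity was referenced to DMSO controls.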

[9] = IUF_NPC2-5_cytotoxicity_72hr: Cytotoxicity Assessment at 72 hours in the Leibniz Research Institute for Environmental Medicine (IUF) Neural Progenitor Cell Migration and Differentiation Assay for Cytotoxicity (NPC2-5) (AID 2284306; active means hit-call score of the fitted dose curve at least 0.9, where 1 is the maximum;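 further: LDH release into supernatant measured by resorufin fluorescence marking membrane damage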)
Outline: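 Membrane integrity loss was scored from fluorescence (RFU) of resorufin generated by LDH in culture supernatant, 72 h after dosing. Differentiating human progenitor spheres received seven serial compound concentrations alongside a solvent control.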

[10] = IUF_NPC2-5_cytotoxicity_120hr: Cytotoxicity Assessment at 120 hours in the Leibniz Research Institute for Environmental Medicine (IUF) Neural Progenitor Cell Migration and Differentiation Assay (NPC2-5) (AID 2284307; active means hit-call score of the fitted dose curve at least 0.9, where 1 is the maximum)
Outline: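 Sphere plating starts differentiation and exposure together at day 0. Compound solution is half-replaced on day 3. At 120 h, medium supernatant is taken for an LDH membrane-integrity read based on resazurin reduction to resorufin fluorescence.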

[11] = read-out: CD40, CD40 (gene 958); assay: BSK_IMphg_CD40: BioMAP Diversity Plus: IMphg Assay for CD40 Biomarker Activity (AID 2284288); conditions: primary human endothelial cells with macrophages
Outline: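 Venular endothelial cells co-cultured with macrophages (human primary), CD40 measured by ELISA 24 h after dosing. Positive-direction fit vs DMSO baseline; cytotoxicity tracked by SRB total-protein staining in parallel cultures.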

[12] = read-out: TIMP metallopeptidase inhibitor 2 (TIMP2), TIMP2 (gene 7077); assay: BSK_hDFCGF_TIMP2: BioMAP Diversity Plus: hDFCGF Assay for TIMP metallopeptidase inhibitor 2 (TIMP2) Biomarker Activity (AID 2284289); conditions: primary human foreskin fibroblasts
Outline: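 Primary human foreskin fibroblasts in the hDFCGF system, dosed for 24 h; TIMP-2 level measured by ELISA, fitted in the positive direction against DMSO; cytotoxicity checked in parallel by sulforhodamine B total protein staining.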

[13] = read-out: Interleukin-1 alpha (IL1a), IL1A (gene 3552); assay: BSK_IMphg_IL1a: BioMAP Diversity Plus: IMphg Assay for Interleukin-1 alpha (IL1a) Biomarker Activity (AID 2284290); conditions: primary human endothelial cells with macrophages
Outline: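 Human venular endothelial cells co-cultured with macrophages, IMphg system. IL-1α is measured by ELISA 24 h after dosing and fitted in the positive direction against DMSO. Cytotoxicity is assessed by SRB staining of parallel cultures.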

[14] = read-out: E-selectin (Homo sapiens) (UniProt P16581); assay: BSK_IMphg_ESelectin: BioMAP Diversity Plus: IMphg Assay for Eselectin Biomarker Activity (AID 2284291); conditions: primary human endothelial cells with macrophages
Outline: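 Human venular endothelial cell–macrophage co-culture, E-selectin measured by ELISA 24 h after chemical dosing. Signal fitted in the positive direction against DMSO as negative control and baseline.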

[15] = BSK_IMphg_SRB: Viability Assessment in the BioMAP Diversity Plus: IMphg Assay (AID 2284292); conditions: primary human endothelial cells with macrophages;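 further: measured one day after compound addition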
Outline: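 Human venular endothelial cells with macrophages, 24 h after chemical dosing; total protein by 0.1% SRB staining after 10% TCA fixation, read at 560 nm. Positive-direction fitting versus DMSO baseline.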

[16] = read-out: Macrophage colony-stimulating factor (MCSF), CSF1 (gene 1435); assay: BSK_IMphg_MCSF: BioMAP Diversity Plus: IMphg Assay for Macrophage colony-stimulating factor (MCSF) Biomarker Activity (AID 2284293); conditions: primary human endothelial cells with macrophages
Outline: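 Co-culture of human venular endothelial cells and macrophages, 24 hours of chemical exposure. M-CSF quantified by ELISA, with parallel SRB total-protein staining for cytotoxicity; activity fitted relative to DMSO.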

[17] = read-out: Interleukin-10 (IL10), IL10 (gene 3586); assay: BSK_IMphg_IL10: BioMAP Diversity Plus: IMphg Assay for Interleukin-10 (IL10) Biomarker Activity (AID 2284294); conditions: primary human endothelial cells with macrophages
Outline: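 Human venular endothelial cells cocultured with macrophages, dosed 24 h; IL-10 measured by ELISA, activity relative to DMSO. Cytotoxicity assessed in parallel cultures by sulforhodamine B total-protein staining.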

[18] = BSK_IMphg_SRB.Mphg: Macrophage Viability Assessment in the BioMAP Diversity Plus: IMphg Assay (AID 2284295); conditions: primary human endothelial cells with macrophages
Outline: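 Venular endothelial cells co-cultured with macrophages, read 24 h after dosing. Total protein measured by 0.1% SRB staining after 10% TCA fixation, absorbance at 560 nm. Fitted in positive direction against DMSO baseline.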

[19] = read-out: Thrombomodulin, THBD (gene 7056); assay: BSK_LPS_Thrombomodulin: BioMAP Diversity Plus: LPS Assay for Thrombomodulin Biomarker Activity (AID 2284296); conditions: primary human HUVEC with PBMC
Outline: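 Human umbilical vein endothelial cells co-cultured with PBMC and stimulated with LPS; cell-surface thrombomodulin measured by ELISA 24 hours after compound. Gain or loss versus DMSO; cytotoxicity checked by SRB staining in parallel cultures.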

[20] = read-out: CD69, CD69 (gene 969); assay: BSK_LPS_CD69: BioMAP Diversity Plus: LPS Assay for CD69 Biomarker Activity (AID 2284303); conditions: primary human HUVEC with PBMC
Outline: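 Human umbilical vein endothelial cells co-cultured with PBMC under LPS stimulation, chemical exposure 24 h; cell-surface CD69 measured by ELISA and fitted in the positive direction versus DMSO.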

Measured: AC50

E-selectin (Homo sapiens), sequence (P16581 whole entry, looked up): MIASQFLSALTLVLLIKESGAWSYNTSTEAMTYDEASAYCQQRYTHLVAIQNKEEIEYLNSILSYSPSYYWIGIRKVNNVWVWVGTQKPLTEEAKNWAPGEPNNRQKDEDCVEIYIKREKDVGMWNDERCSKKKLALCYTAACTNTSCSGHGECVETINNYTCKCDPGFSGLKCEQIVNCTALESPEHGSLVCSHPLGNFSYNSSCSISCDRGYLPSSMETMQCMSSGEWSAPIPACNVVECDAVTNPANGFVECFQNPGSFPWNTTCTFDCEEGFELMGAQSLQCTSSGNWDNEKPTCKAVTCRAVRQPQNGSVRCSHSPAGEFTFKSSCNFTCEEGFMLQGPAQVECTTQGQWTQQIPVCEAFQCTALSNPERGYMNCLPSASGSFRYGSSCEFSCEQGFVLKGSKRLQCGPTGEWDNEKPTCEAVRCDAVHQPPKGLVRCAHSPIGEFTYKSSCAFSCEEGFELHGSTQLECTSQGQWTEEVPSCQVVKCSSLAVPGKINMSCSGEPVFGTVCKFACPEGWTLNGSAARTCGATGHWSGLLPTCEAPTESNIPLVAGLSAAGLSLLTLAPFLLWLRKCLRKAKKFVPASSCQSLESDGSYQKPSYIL

O=P(OC(CCl)CCl)(OC(CCl)CCl)OC(CCl)CCl
inactive: [1] | [3] | [4] | [5] | [6] | [8] | [9] | [10]
active: [2] 5.38 µM | [7] 4.15 µM

Cn1cnc([N+](=O)[O-])c1Sc1ncnc2nc[nH]c12
inactive: [11] | [12] | [13] | [15] | [18] | [19] | [20]
active: [11] 16.4 µM | [14] 2.5 µM and 9.29 µM | [16] 14.7 µM and 8.87 µM | [17] 12.6 µM
